Reference: PubChem BioAssay (NCI)
About 83,000 compounds went through this panel and 20% of them were active in at least one assay; those are over-represented in the sample as a whole.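 Percent growth is the endpoint: 0 to 100 indicates growth inhibition (40 means 60% inhibition), 0 means no net growth, and negative values indicate cell death.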 Unmarked numbers belong to inactive results. The source made the active and inactive calls. Rule for the calls: active = growth percent below 10; inactive = the rest.

tested on: TK-10 renal; assay: NCI-60 one-dose screen, 48 h (100 = growth as untreated, 0 = no growth, -100 = all killed); settings: 10 µM unless noted

| SMILES | growth |
| --- | --- |
| N#Cc1cccc(CN2CCC3=C(C2)C(=O)N(Cc2ccc(Cl)cc2)C2=NCCN23)c1 | 52.3% |
| COc1ccc(Oc2ccc(/C=N/NC(=O)CSc3nc4ccccc4c(=O)n3-c3ccc(Cl)cc3)cc2)cc1 | 96.5% |
| O=C(NNc1nc2cc(F)c(F)cc2n2c(CN3CC4CNCC4C3)ccc12)c1ncccn1 (stereo not drawn) | 16.2% |
| COc1cc(/C=C2\C(=O)Nc3cc(Cl)ccc32)ccc1OCc1ccc(F)cc1 | 185% |
| C#CCOc1ccc(/C=N\Nc2nc(-c3ccc(C)cc3)cs2)cc1OC | 166% |
| C=CCOc1cccc(/C=C2\SC(=S)N(C3CC(=O)N(c4ccc(Br)cc4)C3=O)C2=O)c1 (stereo not drawn) | 126% |
| COc1ccc(S(=O)(=O)NCCCNc2nccc(-c3[nH]c(-c4ccccc4)nc3-c3ccc(Cl)c(O)c3)n2)cc1 | 126% |
| CCn1c2ccccc2c2cc(-n3nncc3-c3ccccc3)ccc21 | 90.5% |
| N#Cc1cccc(CN2CCC3=C(C2)C(=O)N(Cc2ccc(Cl)cc2)C2=NCCCN23)c1 | 60.4% |
| COc1ccc(COc2ccc(/C=C3\C(=O)Nc4ccccc43)cc2OC)cc1 | 113% |
| O=C(NNc1nc2cc(F)ccc2n2c(CN3CC4CNCC4C3)ccc12)c1cnccn1 (stereo not drawn) | 22.4% |
| COc1ccc2[nH]cc(-c3csc4nc(-c5ccccc5)cn34)c2c1 | 75.6% |
| COC(=O)C[Se]C(=O)Cc1c(C)n(C(=O)c2ccc(Cl)cc2)c2ccc(OC)cc12 | 70.6% |
| CCOc1ccc(NC2=C(Cl)C(=O)c3nc(C)ccc3C2=O)cc1 | 121% |
| COc1cccc(/C=C(/C)c2ccc3cccc(OC)c3[o+]2)c1O | 116% |
| NC(N)=Nc1ccc(Oc2cccc(NC(N)=Nc3ccc(Cl)c(C(F)(F)F)c3)c2)cc1 | 74% |
| COc1ccc(CCOc2cc3c(cc2OC)CCN(C(=O)NCc2cocn2)C3c2ccc(C)cc2C)cc1 (stereo not drawn) | 49.8% |
| O=C1C(c2ccccc2)=C(N2CCc3ccccc32)OC1(Cl)Cl | 27.6% |
| O=C(NNc1nc2cc(F)ccc2n2c(CN3CCCC3)ccc12)c1cnccn1 | 40.2% |

| SMILES | growth |
| --- | --- |
| O=C(NNc1nc2cc(F)cc(F)c2n2cccc12)c1cnccn1 | 21.9% |
| O=C(O)c1ccc(-n2cc(CNc3cc(F)c(F)c(F)c3)c(-c3ccc(F)cc3)n2)cc1 | 150% |
| COc1ccc(NC2=C(Cl)C(=O)c3nc(C)ccc3C2=O)cc1OC | 149% |
| O=C(NNc1nc2cc(F)c(F)cc2n2c(CN3CC4CNCC4C3)ccc12)c1cnccn1 (stereo not drawn) | 33.4% |
| C[C@H](CCC(=O)NCc1ccc(C(=O)Nc2ccccc2N)cc1)[C@H]1CC[C@H]2[C@@H]3[C@@H](O)C[C@@H]4C[C@H](O)CC[C@]4(C)[C@H]3CC[C@]12C | 54.8% |
| CC(=O)c1cc(C(=O)c2ccc(Br)cc2)n2cc(C)cc(C)c12 | 103% |
| NC(=O)c1cccc(-n2ccc3cc(NC(=O)Nc4ccc(N5CCOCC5)c(C(F)(F)F)c4)ccc32)n1 | -7.65% (active) |
| COc1ccc2c(c1)c(CC(=O)[Se]CC(=O)O)c(C)n2C(=O)c1ccc(Cl)cc1 | 104% |
| CN(C)CCNC(=O)c1ccc(-c2nc3ccc4[nH]ncc4c3c3c2COCC3)cc1 | 44% |
| COc1ccc2c(c1)c(CC(=O)[Se]CCC#N)c(C)n2C(=O)c1ccc(Cl)cc1 | -74.7% (active) |
| CN1CCN(Cc2ccc(NC(=O)c3cncc(C#Cc4cnc5ccc(OCC(C)(C)O)nn45)c3)cc2C(F)(F)F)CC1 | -18.5% (active) |
| CNC(=O)c1cc(N2CCc3cc(NC(=O)Nc4ccc(Cl)c(C(F)(F)F)c4)ccc32)ccn1 | 86.6% |
| O=C(CSc1nc2ccccc2c(=O)n1-c1ccc(Cl)cc1)N/N=C/c1ccc(N2CCCCC2)cc1 | 103% |
| CCOc1ccc(C(=O)Nc2ncc(Cc3ccc(F)cc3)s2)cc1 | 57.9% |
| Cc1c(Cl)cccc1S(=O)(=O)Nc1ccc2c(c1)C(=O)N(C1CCC(=O)NC1=O)C2=O (stereo not drawn) | 75.2% |
| CC/C(=C/c1cc(OC)ccc1O)c1ccc2cc(OC)ccc2[o+]1 | 116% |
| COc1c(N2CC3CCCNC3C2)c(F)cc2c(=O)c(C(=O)N/N=C/c3ccc4c(c3)OCO4)cn(C3CC3)c12 (stereo not drawn) | 124% |
| CN1CCN(Cc2ccc(NC(=O)c3cncc(C#Cc4cnc5ccc(OCC6(C)COC6)nn45)c3)cc2C(F)(F)F)CC1 | -73.7% (active) |
| O=C(NNc1nc2cc(F)c(F)cc2n2cccc12)c1cnccn1 | 49.3% |
